Measurements: PubChem BioAssay AID1159580 (chemical genetic matrix, 2015)
The whole screen tested about 5,500 compounds, of which about 2,000 (36%) were called active. Another 18% or so got no clear call; they are omitted. Rule as the data show it: active = normalized growth mostly below about 0.91 (no sharp cut-off); inconclusive = no clear call, values can overlap the other calls; inactive = mostly above about 0.92. This is one part of the list.

Experiment: chemical genetic growth profiling, strain panel (AID 1159580);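 also: tested at 20 µM; growth read once vehicle control cultures reached saturation at 30 °C; 1 = growth at the plate median or of vehicle wells; lower values mean less growth of the strain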
Conditions: growth OD

Measured: normalized growth

CC(=O)O[C@H]1C(=O)[C@@]2(C)C([C@H](OC(=O)c3ccccc3)[C@]3(O)C[C@H](OC(=O)[C@H](O)[C@@H](NC(=O)c4ccccc4)c4ccccc4)C(C)=C1C3(C)C)[C@]1(OC(C)=O)CO[C@@H]1C[C@@H]2O (stereo partly specified)
inactive: S. cerevisiae deletion strains, locus YJR066W, strain TOR1, active compounds read low 0.943 | S. cerevisiae deletion strains, locus YJR075W, strain HOC1, active compounds read low 1.04 | S. cerevisiae deletion strains, locus YKL160W, strain elf1, active compounds read low 1.01 | S. cerevisiae deletion strains, locus YKL190W, strain CNB1, active compounds read low 1.02 | S. cerevisiae deletion strains, locus YKR026C, strain gcn3, active compounds read low 0.999 | S. cerevisiae deletion strains, locus YKR091W, strain srl3, active compounds read low 1 | S. cerevisiae deletion strains, locus YLL001W, strain dnm1, active compounds read low 1.05 | S. cerevisiae deletion strains, locus YLL026W, active compounds read low 0.993 | S. cerevisiae deletion strains, locus YLL041C, strain sdh2, active compounds read low 0.979 | S. cerevisiae deletion strains, locus YLR027C, strain aat2, active compounds read low 0.97 | S. cerevisiae deletion strains, locus YLR039C, strain RIC1, active compounds read low 1.06 | S. cerevisiae deletion strains, locus YLR058C, strain SHM2, active compounds read low 1.03 | S. cerevisiae deletion strains, locus YLR102C, strain apc9, active compounds read low 1.03 | S. cerevisiae deletion strains, locus YLR113W, strain HOG1, active compounds read low 0.945 | S. cerevisiae deletion strains, locus YLR221C, strain rsa3, active compounds read low 1.03 | S. cerevisiae deletion strains, locus YLR258W, strain gsy2, active compounds read low 0.997 | S. cerevisiae deletion strains, locus YLR262C, strain YPT6 (second series), active compounds read low 1.02 | S. cerevisiae deletion strains, locus YLR262C, strain YPT6, active compounds read low 1.15 | S. cerevisiae deletion strains, locus YLR268W, strain sec22, active compounds read low 1.06 | S. cerevisiae deletion strains, locus YLR320W, strain mms22, active compounds read low 1.01 | S. cerevisiae deletion strains, locus YLR330W, strain CHS5, active compounds read low 1.03 | S. cerevisiae deletion strains, locus YLR342W, strain FKS1 (second series), active compounds read low 1.06 | S. cerevisiae deletion strains, locus YLR342W, strain FKS1, active compounds read low 1 | S. cerevisiae deletion strains, locus YLR357W, strain rsc2, active compounds read low 1 | S. cerevisiae deletion strains, locus YLR370C, strain arc18, active compounds read low 1.02 | S. cerevisiae deletion strains, locus YLR371W, strain rom2, active compounds read low 1.03 | S. cerevisiae deletion strains, locus YLR384C, strain iki3, active compounds read low 0.982 | S. cerevisiae deletion strains, locus YML016C, strain PPZ1, active compounds read low 1.03 | S. cerevisiae deletion strains, locus YML032C, strain rad52, active compounds read low 1.05 | S. cerevisiae deletion strains, locus YML120C, strain ndi1, active compounds read low 1.02 | S. cerevisiae deletion strains, locus YMR058W, strain fet3, active compounds read low 0.968 | S. cerevisiae deletion strains, locus YMR125W, strain sto1, active compounds read low 1.01 | S. cerevisiae deletion strains, locus YMR129W, active compounds read low 0.987 | S. cerevisiae deletion strains, locus YMR205C, strain PFK2, active compounds read low 1.02 | S. cerevisiae deletion strains, locus YMR231W, strain pep5, active compounds read low 0.983 | S. cerevisiae deletion strains, locus YMR263W, strain SAP30, active compounds read low 1.06 | S. cerevisiae deletion strains, locus YMR307W, strain GAS1, active compounds read low 1.09 | S. cerevisiae deletion strains, locus YNL067W, strain RPL9B, active compounds read low 1.02 | S. cerevisiae deletion strains, locus YNL071W, strain lat1, active compounds read low 0.972 | S. cerevisiae deletion strains, locus YNL128W, strain TEP1, active compounds read low 1.05 | S. cerevisiae deletion strains, locus YNL153C, strain GIM3, active compounds read low 1.03 | S. cerevisiae deletion strains, locus YNL183C, strain NPR1, active compounds read low 0.952 | S. cerevisiae deletion strains, locus YNL209W, strain ssb2, active compounds read low 1.01 | S. cerevisiae deletion strains, locus YNL233W, strain BNI4, active compounds read low 1.02 | S. cerevisiae deletion strains, locus YNL250W, strain rad50, active compounds read low 0.921 | S. cerevisiae deletion strains, locus YNL271C, strain bni1, active compounds read low 1 | S. cerevisiae deletion strains, locus YNL298W, strain CLA4, active compounds read low 0.941 | S. cerevisiae deletion strains, locus YNL307C, strain MCK1, active compounds read low 1.03 | S. cerevisiae deletion strains, locus YNL322C, strain KRE1 (second series), active compounds read low 0.986 | S. cerevisiae deletion strains, locus YNL322C, strain KRE1, active compounds read low 1.03 | S. cerevisiae deletion strains, locus YNR049C, strain mso1, active compounds read low 1 | S. cerevisiae deletion strains, locus YOL006C, strain TOP1, active compounds read low 1.01 | S. cerevisiae deletion strains, locus YOL012C, strain htz1 2.06 | S. cerevisiae deletion strains, locus YOL147C, strain pex11, active compounds read low 1.05 | S. cerevisiae deletion strains, locus YOR001W, strain rrp6, active compounds read low 0.902 | S. cerevisiae deletion strains, locus YOR061W, strain CKA2, active compounds read low 1.03 | S. cerevisiae deletion strains, locus YOR069W, strain VPS5, active compounds read low 1.02 | S. cerevisiae deletion strains, locus YOR070C, strain gyp1, active compounds read low 0.995 | S. cerevisiae deletion strains, locus YOR080W, strain dia2, active compounds read low 1.01 | S. cerevisiae deletion strains, locus YOR083W, strain WHI5, active compounds read low 1.01 | S. cerevisiae deletion strains, locus YOR106W, strain vam3, active compounds read low 0.987 | S. cerevisiae deletion strains, locus YOR231W, strain MKK1, active compounds read low 0.964 | S. cerevisiae deletion strains, locus YOR265W, strain rbl2, active compounds read low 0.999 | S. cerevisiae deletion strains, locus YOR270C, strain vph1, active compounds read low 0.866 | S. cerevisiae deletion strains, locus YOR290C, strain snf2, active compounds read low 1.02 | S. cerevisiae deletion strains, locus YOR316C, strain cot1, active compounds read low 1.06 | S. cerevisiae deletion strains, locus YPL051W, strain arl3, active compounds read low 0.987 | S. cerevisiae deletion strains, locus YPL055C, strain LGE1, active compounds read low 1.1 | S. cerevisiae deletion strains, locus YPL078C, strain atp4, active compounds read low 0.956 | S. cerevisiae deletion strains, locus YPL106C, strain sse1, active compounds read low 1.04 | S. cerevisiae deletion strains, locus YPL240C, strain hsp82, active compounds read low 0.994 | S. cerevisiae deletion strains, locus YPL241C, strain CIN2, active compounds read low 1.04 | S. cerevisiae deletion strains, locus YPL256C, strain CLN2, active compounds read low 1.1 | S. cerevisiae deletion strains, locus YPR119W, strain clb2, active compounds read low 1.03 | S. cerevisiae deletion strains, locus YPR141C, strain kar3, active compounds read low 0.94 | S. cerevisiae deletion strains, locus YPR163C, strain tif3, active compounds read low 1.05 | S. cerevisiae deletion strains, strain wtn01, active compounds read low 1.09 | S. cerevisiae strains, strain wild type, active compounds read low 0.995
active: S. cerevisiae deletion strains, locus YKL009W, strain mrt4, active compounds read low 0.636 | S. cerevisiae deletion strains, locus YKL068W, active compounds read low 0.781 | S. cerevisiae deletion strains, locus YKL085W, strain MDH1 (second series), active compounds read low 0.884 | S. cerevisiae deletion strains, locus YKL085W, strain MDH1, active compounds read low 0.884 | S. cerevisiae deletion strains, locus YLR418C, strain cdc73, active compounds read low 1.25 [resistant] | S. cerevisiae deletion strains, locus YML124C, strain tub3, active compounds read low 1.11 [resistant] | S. cerevisiae deletion strains, locus YMR078C, strain ctf18, active compounds read low 1.1 [resistant] | S. cerevisiae deletion strains, locus YMR223W, strain ubp8, active compounds read low 1.12 [resistant] | S. cerevisiae deletion strains, locus YNL248C, strain rpa49, active compounds read low 0.783 | S. cerevisiae deletion strains, locus YNR052C, strain pop2, active compounds read low 1.09 [resistant] | S. cerevisiae deletion strains, locus YOR136W, strain idh2, active compounds read low 1.1 [resistant] | S. cerevisiae deletion strains, locus YOR144C, strain elg1, active compounds read low 1.1 [resistant] | S. cerevisiae deletion strains, locus YPR167C, strain met16, active compounds read low 1.08 [resistant]
